# Data reported in paper PMC7862700, “An all-to-all approach to the identification of sequence-specific readers for epigenetic DNA modifications on cytosine”.
# Experiments:
# Test in all cases: DAPPL (digital affinity profiling via proximity ligation, sequencing); 10 mM Tris-HCl pH 7.5, 50 mM NaCl, 1 mM DTT, 4% glycerol, room temperature, 30 min; GST-TFs on glutathione beads, 16-mer random dsDNA library, 0.1% formaldehyde crosslink after washing; high values mean tight binding
# FLI1 = biological target: T1, FLI1 (Homo sapiens, UniProt Q01543 1-452); details: protein: recombinant; tags: N-terminal GST; dsDNA, one strand shown
# T1 sequence: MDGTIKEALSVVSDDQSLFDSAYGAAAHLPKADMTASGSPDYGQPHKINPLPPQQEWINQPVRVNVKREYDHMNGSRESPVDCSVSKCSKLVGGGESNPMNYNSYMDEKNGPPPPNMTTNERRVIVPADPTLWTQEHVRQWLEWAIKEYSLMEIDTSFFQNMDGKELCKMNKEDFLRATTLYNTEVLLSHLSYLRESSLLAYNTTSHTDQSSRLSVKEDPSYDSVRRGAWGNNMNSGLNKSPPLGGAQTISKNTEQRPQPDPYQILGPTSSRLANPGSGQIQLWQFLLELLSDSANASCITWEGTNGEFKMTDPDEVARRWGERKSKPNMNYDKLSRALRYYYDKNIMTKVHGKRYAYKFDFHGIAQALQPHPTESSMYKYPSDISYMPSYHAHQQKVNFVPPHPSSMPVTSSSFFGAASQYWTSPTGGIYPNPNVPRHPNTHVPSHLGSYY
# Outline: (§1)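 GST fusions of human transcription factors were expressed in yeast and captured with glutathione beads. Once given DNA barcodes and pooled alongside a tag-only sample, they were incubated for 30 min at room temperature with 200 nmole of a random double-stranded 16-mer DNA library in Tris/NaCl/DTT/glycerol buffer, then washed, crosslinked (0.1% formaldehyde), proximity-ligated, PCR-amplified and sequenced on an Illumina NextSeq500. The binding signal of each hexamer is its read frequency for a factor divided by its frequency for the tag-only sample.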
# ELK1 = biological target: T2, ELK1 (Homo sapiens, UniProt P19419 1-428); details: protein: recombinant; tags: N-terminal GST; dsDNA, one strand shown
# T2 sequence: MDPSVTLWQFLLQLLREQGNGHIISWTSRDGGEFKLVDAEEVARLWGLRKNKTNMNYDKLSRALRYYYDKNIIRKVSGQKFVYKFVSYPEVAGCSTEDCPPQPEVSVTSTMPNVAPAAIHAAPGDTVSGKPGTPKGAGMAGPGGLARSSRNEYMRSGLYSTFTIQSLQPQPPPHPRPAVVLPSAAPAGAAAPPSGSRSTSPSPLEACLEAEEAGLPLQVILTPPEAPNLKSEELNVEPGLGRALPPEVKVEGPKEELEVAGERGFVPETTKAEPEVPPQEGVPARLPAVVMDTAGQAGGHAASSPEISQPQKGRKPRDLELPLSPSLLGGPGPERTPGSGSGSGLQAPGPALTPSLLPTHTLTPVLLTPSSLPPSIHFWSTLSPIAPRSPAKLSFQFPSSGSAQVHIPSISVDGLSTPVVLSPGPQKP
# Outline: as §1
# GABPA = biological target: T3, GABPA (Homo sapiens, UniProt Q06546 1-454); details: protein: recombinant; tags: N-terminal GST; dsDNA, one strand shown
# T3 sequence: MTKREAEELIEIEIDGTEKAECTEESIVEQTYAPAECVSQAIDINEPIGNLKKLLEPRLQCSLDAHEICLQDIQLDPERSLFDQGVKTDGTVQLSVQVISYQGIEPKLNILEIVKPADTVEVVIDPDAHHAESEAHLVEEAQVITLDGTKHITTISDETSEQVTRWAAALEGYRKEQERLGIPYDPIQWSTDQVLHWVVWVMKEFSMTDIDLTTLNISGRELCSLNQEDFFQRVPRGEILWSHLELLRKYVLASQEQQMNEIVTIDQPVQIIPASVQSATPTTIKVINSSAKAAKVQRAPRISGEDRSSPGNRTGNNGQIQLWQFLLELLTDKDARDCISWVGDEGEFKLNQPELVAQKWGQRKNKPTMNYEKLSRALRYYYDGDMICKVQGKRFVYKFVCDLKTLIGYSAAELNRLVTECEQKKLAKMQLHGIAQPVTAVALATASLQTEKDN
# Outline: as §1
# ERG = biological target: T4, ERG (Homo sapiens, UniProt P11308 1-479); details: protein: recombinant; tags: N-terminal GST; dsDNA, one strand shown
# T4 sequence: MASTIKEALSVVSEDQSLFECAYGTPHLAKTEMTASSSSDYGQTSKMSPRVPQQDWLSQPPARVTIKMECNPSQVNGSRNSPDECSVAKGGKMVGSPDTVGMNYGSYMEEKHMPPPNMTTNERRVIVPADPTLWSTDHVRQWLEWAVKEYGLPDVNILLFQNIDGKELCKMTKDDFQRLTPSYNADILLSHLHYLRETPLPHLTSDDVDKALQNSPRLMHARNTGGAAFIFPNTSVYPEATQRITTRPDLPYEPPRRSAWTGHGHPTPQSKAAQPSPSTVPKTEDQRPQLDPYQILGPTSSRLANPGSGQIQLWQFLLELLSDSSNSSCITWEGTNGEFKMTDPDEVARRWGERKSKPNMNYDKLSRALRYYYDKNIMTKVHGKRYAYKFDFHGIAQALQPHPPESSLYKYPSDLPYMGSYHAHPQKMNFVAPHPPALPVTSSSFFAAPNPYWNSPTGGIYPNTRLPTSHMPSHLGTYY
# Outline: as §1
# ELF1 = ELF1 (Homo sapiens, UniProt P32519 1-619); details: protein: recombinant; tags: N-terminal GST; dsDNA, one strand shown
# Outline: as §1
# EHF = biological target: T5, EHF (Homo sapiens, UniProt Q9NZC4 1-300); details: protein: recombinant; tags: N-terminal GST; dsDNA, one strand shown
# T5 sequence: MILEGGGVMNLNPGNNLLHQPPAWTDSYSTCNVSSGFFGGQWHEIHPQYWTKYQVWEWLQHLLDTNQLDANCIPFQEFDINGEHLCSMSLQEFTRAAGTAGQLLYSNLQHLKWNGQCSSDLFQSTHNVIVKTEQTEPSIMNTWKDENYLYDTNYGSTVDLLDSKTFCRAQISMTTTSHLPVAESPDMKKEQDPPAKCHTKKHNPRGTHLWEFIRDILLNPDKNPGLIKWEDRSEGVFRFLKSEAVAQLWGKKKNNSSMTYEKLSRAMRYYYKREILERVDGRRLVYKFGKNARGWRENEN
# Outline: as §1
# SPI1 = SPI1 (Homo sapiens, UniProt P17947 1-270); details: protein: recombinant; tags: N-terminal GST; dsDNA, one strand shown
# Outline: as §1
# SPIB = SPIB (Homo sapiens, UniProt Q01892 1-262); details: protein: recombinant; tags: N-terminal GST; dsDNA, one strand shown
# Outline: as §1
# ELK3 = biological target: T6, ELK3 (Homo sapiens, UniProt P41970 1-407); details: protein: recombinant; tags: N-terminal GST; dsDNA, one strand shown
# T6 sequence: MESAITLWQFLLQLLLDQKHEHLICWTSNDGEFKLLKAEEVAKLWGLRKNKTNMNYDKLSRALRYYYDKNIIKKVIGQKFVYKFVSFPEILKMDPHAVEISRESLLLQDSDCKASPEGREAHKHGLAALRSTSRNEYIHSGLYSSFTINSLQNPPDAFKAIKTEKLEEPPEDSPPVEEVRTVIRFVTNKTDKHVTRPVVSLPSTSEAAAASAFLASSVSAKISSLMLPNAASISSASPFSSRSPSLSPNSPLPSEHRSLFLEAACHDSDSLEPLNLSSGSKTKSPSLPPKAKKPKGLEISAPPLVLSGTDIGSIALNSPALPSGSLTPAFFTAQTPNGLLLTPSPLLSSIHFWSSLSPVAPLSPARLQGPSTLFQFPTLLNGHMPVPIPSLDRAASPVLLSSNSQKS
# Outline: as §1
# FEV = biological target: T7, FEV (Homo sapiens, UniProt Q99581 1-238); details: protein: recombinant; tags: N-terminal GST; dsDNA, one strand shown
# T7 sequence: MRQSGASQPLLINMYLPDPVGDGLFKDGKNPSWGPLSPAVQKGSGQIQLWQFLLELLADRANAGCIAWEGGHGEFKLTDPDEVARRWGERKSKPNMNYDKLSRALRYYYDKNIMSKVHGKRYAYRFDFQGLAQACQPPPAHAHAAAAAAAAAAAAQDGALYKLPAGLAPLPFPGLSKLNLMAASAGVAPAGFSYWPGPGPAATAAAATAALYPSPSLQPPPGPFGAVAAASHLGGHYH
# Outline: as §1
# ETV5 = ETV5 (Homo sapiens, UniProt P41161 1-510); details: protein: recombinant; tags: N-terminal GST; dsDNA, one strand shown
# Outline: as §1
# HSF1 = HSF1 (Homo sapiens, UniProt Q00613 1-529); details: protein: recombinant; tags: N-terminal GST; chain copies: 3; dsDNA, one strand shown
# Outline: as §1
# SPIC = biological target: T8, SPIC (Homo sapiens, UniProt Q8N5J4 1-248); details: protein: recombinant; tags: N-terminal GST; dsDNA, one strand shown
# T8 sequence: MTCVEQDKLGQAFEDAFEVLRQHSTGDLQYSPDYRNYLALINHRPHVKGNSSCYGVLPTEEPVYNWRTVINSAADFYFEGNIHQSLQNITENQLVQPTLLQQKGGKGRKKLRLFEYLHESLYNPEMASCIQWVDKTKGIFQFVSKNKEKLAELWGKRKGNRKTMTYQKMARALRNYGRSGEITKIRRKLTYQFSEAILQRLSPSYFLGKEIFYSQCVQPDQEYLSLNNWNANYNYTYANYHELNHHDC
# Outline: as §1
# ELF4 = ELF4 (Homo sapiens, UniProt Q99607 1-663); details: protein: recombinant; tags: N-terminal GST; dsDNA, one strand shown
# Outline: as §1
# ELK4 = biological target: T9, ELK4 (Homo sapiens, UniProt P28324-2 1-405); details: protein: recombinant; tags: N-terminal GST; dsDNA, one strand shown
# T9 sequence: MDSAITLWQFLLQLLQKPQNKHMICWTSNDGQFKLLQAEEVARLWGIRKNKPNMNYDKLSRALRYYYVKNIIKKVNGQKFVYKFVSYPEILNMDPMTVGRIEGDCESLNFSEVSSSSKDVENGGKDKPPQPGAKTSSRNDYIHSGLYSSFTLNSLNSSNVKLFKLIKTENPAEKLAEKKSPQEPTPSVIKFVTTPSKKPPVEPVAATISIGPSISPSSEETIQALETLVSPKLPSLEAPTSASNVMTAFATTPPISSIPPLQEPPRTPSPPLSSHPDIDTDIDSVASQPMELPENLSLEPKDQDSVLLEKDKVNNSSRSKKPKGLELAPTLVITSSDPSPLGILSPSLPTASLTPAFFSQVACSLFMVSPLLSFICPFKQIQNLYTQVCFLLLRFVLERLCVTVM
# Outline: as §1
# ETV2 = biological target: T10, ETV2 (Homo sapiens, UniProt O00321 1-342); details: protein: recombinant; tags: N-terminal GST; dsDNA, one strand shown
# T10 sequence: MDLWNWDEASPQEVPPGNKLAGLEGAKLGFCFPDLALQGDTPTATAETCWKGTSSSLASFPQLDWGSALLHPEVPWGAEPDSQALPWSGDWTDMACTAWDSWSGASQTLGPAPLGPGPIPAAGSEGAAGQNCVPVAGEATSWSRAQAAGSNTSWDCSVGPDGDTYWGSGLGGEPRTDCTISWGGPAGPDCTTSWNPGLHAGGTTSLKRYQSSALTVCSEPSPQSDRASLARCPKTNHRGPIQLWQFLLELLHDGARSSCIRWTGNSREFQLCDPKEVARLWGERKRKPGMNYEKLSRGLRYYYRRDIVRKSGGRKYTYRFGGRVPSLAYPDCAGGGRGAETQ
# Outline: as §1
# ELF3 = biological target: T11, ELF3 (Homo sapiens, UniProt P78545 1-371); details: protein: recombinant; tags: N-terminal GST; dsDNA, one strand shown
# T11 sequence: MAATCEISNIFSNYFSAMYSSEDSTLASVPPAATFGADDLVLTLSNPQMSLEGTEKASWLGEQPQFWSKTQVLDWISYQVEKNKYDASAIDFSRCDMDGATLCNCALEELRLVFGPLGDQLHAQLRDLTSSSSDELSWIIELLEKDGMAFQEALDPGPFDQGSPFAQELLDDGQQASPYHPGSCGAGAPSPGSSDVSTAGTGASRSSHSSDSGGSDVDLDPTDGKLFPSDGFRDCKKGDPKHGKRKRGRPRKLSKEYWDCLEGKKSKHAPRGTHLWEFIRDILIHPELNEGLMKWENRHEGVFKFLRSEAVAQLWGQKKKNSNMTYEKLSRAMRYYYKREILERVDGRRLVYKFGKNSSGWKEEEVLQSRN
# Outline: as §1
# CRX = CRX (Homo sapiens, UniProt O43186 1-299); details: protein: recombinant; tags: N-terminal GST; dsDNA, one strand shown
# Outline: as §1
# ETV1 = ETV1 (Homo sapiens, UniProt P50549 1-477); details: protein: recombinant; tags: N-terminal GST; dsDNA, one strand shown
# Outline: as §1
# Sequence of CRX (O43186 whole entry): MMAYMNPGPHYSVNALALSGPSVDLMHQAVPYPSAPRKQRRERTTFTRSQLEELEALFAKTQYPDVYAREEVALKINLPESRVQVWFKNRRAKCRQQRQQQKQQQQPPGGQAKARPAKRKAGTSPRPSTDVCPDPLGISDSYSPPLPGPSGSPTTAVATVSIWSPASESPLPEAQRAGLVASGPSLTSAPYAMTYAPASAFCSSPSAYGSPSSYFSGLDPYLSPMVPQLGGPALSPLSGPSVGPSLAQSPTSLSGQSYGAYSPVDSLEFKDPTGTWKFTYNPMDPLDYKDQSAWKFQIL
# Sequence of SPIB (Q01892 whole entry): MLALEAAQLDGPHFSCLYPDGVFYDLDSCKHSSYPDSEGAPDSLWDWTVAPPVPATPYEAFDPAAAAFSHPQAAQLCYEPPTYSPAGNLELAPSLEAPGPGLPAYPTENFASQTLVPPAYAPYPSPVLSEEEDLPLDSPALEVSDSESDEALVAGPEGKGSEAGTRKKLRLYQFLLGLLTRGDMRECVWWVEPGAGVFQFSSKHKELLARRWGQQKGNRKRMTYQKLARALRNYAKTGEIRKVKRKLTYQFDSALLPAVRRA
# Sequence of HSF1 (Q00613 whole entry): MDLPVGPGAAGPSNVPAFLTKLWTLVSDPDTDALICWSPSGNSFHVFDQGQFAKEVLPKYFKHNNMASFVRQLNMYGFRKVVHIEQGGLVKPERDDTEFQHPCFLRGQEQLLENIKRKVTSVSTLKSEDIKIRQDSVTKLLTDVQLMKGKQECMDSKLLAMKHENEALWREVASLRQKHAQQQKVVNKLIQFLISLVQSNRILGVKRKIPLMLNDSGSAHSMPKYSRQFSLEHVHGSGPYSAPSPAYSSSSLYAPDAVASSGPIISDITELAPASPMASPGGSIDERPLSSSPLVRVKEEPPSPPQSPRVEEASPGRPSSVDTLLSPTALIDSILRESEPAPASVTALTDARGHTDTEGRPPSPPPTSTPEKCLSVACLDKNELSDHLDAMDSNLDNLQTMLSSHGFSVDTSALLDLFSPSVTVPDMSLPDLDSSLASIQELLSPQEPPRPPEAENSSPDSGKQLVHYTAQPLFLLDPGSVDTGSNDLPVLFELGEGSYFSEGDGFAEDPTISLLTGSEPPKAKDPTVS
# Sequence of ELF4 (Q99607 whole entry): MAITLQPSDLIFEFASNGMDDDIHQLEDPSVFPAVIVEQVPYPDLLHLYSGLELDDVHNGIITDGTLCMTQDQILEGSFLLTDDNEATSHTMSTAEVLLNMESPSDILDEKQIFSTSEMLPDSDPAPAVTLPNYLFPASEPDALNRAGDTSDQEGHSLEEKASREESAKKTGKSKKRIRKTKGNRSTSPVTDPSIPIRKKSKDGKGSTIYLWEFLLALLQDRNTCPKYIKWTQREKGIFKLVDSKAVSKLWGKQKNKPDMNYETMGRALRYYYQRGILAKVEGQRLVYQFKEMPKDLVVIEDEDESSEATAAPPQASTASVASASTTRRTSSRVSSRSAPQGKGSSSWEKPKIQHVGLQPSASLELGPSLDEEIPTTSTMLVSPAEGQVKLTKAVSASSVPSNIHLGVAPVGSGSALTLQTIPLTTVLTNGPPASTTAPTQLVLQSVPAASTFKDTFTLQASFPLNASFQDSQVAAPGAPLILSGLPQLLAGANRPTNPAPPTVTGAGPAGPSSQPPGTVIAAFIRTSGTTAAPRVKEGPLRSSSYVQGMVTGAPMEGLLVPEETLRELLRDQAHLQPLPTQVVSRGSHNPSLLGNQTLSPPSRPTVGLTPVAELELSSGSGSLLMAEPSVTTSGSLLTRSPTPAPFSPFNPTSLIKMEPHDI
# Sequence of ETV5 (P41161 whole entry): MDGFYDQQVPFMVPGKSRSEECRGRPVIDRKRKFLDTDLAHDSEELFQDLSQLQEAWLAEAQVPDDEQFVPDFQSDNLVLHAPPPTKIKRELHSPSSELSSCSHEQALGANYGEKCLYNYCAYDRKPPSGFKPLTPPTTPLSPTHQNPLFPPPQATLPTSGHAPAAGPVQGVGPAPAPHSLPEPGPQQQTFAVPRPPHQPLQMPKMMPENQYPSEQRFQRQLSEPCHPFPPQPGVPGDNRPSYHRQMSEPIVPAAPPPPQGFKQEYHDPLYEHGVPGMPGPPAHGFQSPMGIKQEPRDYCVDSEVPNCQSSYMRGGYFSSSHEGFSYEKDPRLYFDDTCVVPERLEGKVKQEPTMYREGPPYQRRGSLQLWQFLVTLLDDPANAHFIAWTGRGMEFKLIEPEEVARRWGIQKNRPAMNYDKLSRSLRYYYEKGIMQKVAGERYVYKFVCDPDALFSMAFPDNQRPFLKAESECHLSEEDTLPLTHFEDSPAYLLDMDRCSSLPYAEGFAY
# Sequence of ETV1 (P50549 whole entry): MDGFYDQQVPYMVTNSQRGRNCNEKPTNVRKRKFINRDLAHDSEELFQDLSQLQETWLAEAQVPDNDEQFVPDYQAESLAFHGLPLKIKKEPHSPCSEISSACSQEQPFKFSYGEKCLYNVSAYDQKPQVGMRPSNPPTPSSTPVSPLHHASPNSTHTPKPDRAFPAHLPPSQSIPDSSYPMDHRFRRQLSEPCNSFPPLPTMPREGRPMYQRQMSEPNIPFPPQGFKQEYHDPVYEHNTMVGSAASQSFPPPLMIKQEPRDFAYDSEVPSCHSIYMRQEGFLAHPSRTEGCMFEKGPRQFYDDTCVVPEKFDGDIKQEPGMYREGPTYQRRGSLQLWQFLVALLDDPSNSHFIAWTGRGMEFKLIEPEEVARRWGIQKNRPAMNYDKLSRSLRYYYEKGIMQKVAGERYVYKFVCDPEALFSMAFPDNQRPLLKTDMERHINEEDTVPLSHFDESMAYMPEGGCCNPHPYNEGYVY
# Sequence of ELF1 (P32519 whole entry): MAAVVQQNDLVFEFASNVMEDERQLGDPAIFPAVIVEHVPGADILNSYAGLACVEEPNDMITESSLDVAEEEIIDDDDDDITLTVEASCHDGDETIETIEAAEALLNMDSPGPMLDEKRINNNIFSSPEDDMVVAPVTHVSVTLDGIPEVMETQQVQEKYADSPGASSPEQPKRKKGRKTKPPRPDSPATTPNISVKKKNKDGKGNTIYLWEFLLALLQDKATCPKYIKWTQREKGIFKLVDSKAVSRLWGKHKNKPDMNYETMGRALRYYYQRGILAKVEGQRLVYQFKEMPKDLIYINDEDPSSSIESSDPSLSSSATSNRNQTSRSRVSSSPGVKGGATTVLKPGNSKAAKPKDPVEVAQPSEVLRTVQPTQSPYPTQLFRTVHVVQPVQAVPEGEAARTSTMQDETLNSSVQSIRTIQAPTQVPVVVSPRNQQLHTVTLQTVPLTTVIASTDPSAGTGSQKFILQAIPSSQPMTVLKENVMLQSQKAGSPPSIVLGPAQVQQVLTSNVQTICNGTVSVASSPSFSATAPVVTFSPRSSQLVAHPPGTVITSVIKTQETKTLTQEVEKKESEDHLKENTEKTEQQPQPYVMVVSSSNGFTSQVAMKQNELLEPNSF
sequence,measurement,setting,value
ACCTAT,binding signal,FLI1,"1.18 fold enrichment (6-mer frequency, TF over GST control)"
same,binding signal,ELK1,"1.26 fold enrichment (6-mer frequency, TF over GST control)"
same,binding signal,GABPA,"1.16 fold enrichment (6-mer frequency, TF over GST control)"
same,binding signal,ERG,"1.07 fold enrichment (6-mer frequency, TF over GST control)"
same,binding signal,ELF1,"1.21 fold enrichment (6-mer frequency, TF over GST control)"
same,binding signal,EHF,"1.21 fold enrichment (6-mer frequency, TF over GST control)"
same,binding signal,SPI1,"1.17 fold enrichment (6-mer frequency, TF over GST control)"
same,binding signal,SPIB,"1.15 fold enrichment (6-mer frequency, TF over GST control)"
same,binding signal,ELK3,"1.17 fold enrichment (6-mer frequency, TF over GST control)"
same,binding signal,FEV,"1.15 fold enrichment (6-mer frequency, TF over GST control)"
same,binding signal,ETV5,"1.14 fold enrichment (6-mer frequency, TF over GST control)"
same,binding signal,HSF1,"1.05 fold enrichment (6-mer frequency, TF over GST control)"
same,binding signal,SPIC,"1.11 fold enrichment (6-mer frequency, TF over GST control)"
same,binding signal,ELF4,"1.24 fold enrichment (6-mer frequency, TF over GST control)"
same,binding signal,ELK4,"1.13 fold enrichment (6-mer frequency, TF over GST control)"
same,binding signal,ETV2,"1.28 fold enrichment (6-mer frequency, TF over GST control)"
same,binding signal,ELF3,"1.24 fold enrichment (6-mer frequency, TF over GST control)"
same,binding signal,CRX,"1.09 fold enrichment (6-mer frequency, TF over GST control)"
same,binding signal,ETV1,"1.21 fold enrichment (6-mer frequency, TF over GST control)"
